Assay results reported in PubChem BioAssay (NCI).
This is part of a sample that, as a whole, favours compounds with a hit. Of some 79,000 tested, about 15% had one in any assay. Unmarked numbers belong to inactive results. Activity calls are given as the source filed them. No stated cut-off is given here; in the data, active means growth inhibition above about 70%; inactive means the rest.

Experiments:
[1] = NCI Yeast Anticancer Drug Screen. Data for the rad50 strain (AID 155);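 further: 0% = growth of vehicle-only cultures of the same strain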; conditions: S. cerevisiae rad50 strain growth inhibition; at 50.0 µM; stronger effect = higher value
Method in brief: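 Genetically altered yeast (DNA repair pathway); compound treatment; growth inhibition vs vehicle ctrl.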

[2] = NCI Yeast Anticancer Drug Screen. Data for the mec2-1 strain (AID 157); conditions: S. cerevisiae mec2-1 strain, at 50.0 µM, stronger effect = higher value
Method in brief: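 Cells of the genetically defined mec2-1 yeast strain are incubated with test compound. Inhibition of growth is calculated against vehicle-treated controls.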

[3] = NCI Yeast Anticancer Drug Screen. Data for the sgs1 mgt1 strain (AID 161);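 further: 0% = growth of cultures given vehicle only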; conditions: S. cerevisiae sgs1 mgt1 strain, at 50.0 µM, stronger effect = higher value
Method in brief: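 Mutant yeast exposed to compound; growth scored against vehicle-only wells.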

[4] = NCI Yeast Anticancer Drug Screen. Data for the cln2 rad14 strain (AID 165);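 further: 0% = growth equal to vehicle treated cultures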; conditions: S. cerevisiae cln2 rad14 strain, at 50.0 µM, stronger effect = higher value
Method in brief: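 The screen exposed genetically defined yeast (cln2 rad14) to test compounds and scored growth inhibition relative to vehicle-treated controls.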

[5] = NCI Yeast Anticancer Drug Screen. Data for the bub3 strain (AID 167); conditions: S. cerevisiae bub3 mutant strain, at 50.0 µM, stronger effect = higher value
Method in brief: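 Yeast carrying a defined mutation is treated with each compound, and growth is compared with that of vehicle-exposed cells to give inhibition.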

[6] = NCI Yeast Anticancer Drug Screen. Data for the mlh1 rad18 strain (AID 175); conditions: S. cerevisiae mlh1 rad18 strain growth inhibition; at 50.0 µM; stronger effect = higher value
Method in brief: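 Compound-treated yeast growth, normalised to vehicle controls. Strain bears defined DNA repair mutations.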

Compound | growth inhibition [1] | growth inhibition [2] | growth inhibition [3] | growth inhibition [4] | growth inhibition [5] [%] | growth inhibition [6] [%]
O=C(CCCCC(=O)Nc1ccc2[nH]c3ccccc3c(=O)c2c1)Nc1ccc2[nH]c3ccccc3c(=O)c2c1 | 0.35% | 0.25% | -3.1% | -2.5% | -3.45 | 7.75
O=C1c2cccc3cccc(c23)C(=O)N1C(Cc1ccccc1)c1ccccc1 (stereo unspecified) | -15.5% | -49.4% | -15.1% | -4.2% | -37.8 | -31.1
O=C(N/N=C\c1ccc(Cl)cc1)c1ccccc1 | 8% | 6.9% | -0.1% | 4.45% | 7.05 | -4.55
CC(C)(CN1CCCCC1)C(=O)/C=C/c1ccc(Cl)cc1 | 34.6% | 11.9% | 36.2% | 38.5% | 12.6 | 46.7
N#CC(NC12CC3CC(CC(C3)C1)C2)c1ccccc1C(F)(F)F (stereo unspecified) | -18.6% | 7.3% | -30.9% | 10.4% | -30.1 | -12.9
Oc1cc2cc(-c3ccccc3)[nH]c2c2ccccc12 | -11.1% | -5.25% | -1.3% | 18.8% | -2.1 | 1.3
Clc1nc(Cl)c2ncnc(Cl)c2n1 | -34.5% | 16.1% | -23.2% | -11.4% | -3.7 | -5.7
COc1ccc(C(=O)C(C(=O)C(=O)NCCCNC(=O)C(=O)C(C(=O)c2ccc(OC)cc2)c2ccc(OC)cc2)c2ccc(OC)cc2)cc1 (stereo unspecified) | -11.9% | -25.6% | -7.1% | 13.8% | -9.25 | -10.7
CCCCc1c(OC)cc(O)c2c1C(=O)c1[nH]c(C(=O)O)c(O)c(=O)c1C2=O | -16.6% | -19.3% | -13.9% | -11.7% | -10.9 | -5.75
NC1=CCNN1 | 8.7% | -21.9% | 4.1% | 4.1% | 11.3 | 14.4
CCCCN(CCCC)CC(O)c1cc(-c2ccc(Cl)cc2)nc2cc(OC)c(OC)cc12 (stereo unspecified) | 99% (active) | 99.6% (active) | 99.7% (active) | 98.8% (active) | 51.8 | 69.9
COc1ccc(C(=O)CC(=O)CCC(=O)Nc2ccc(Cl)cc2Cl)cc1 | 26.4% | 19.1% | 20.9% | 19.8% | 8.2 | 7.75
CCCOc1cncc(C)n1 | 8% | 19.1% | -3.75% | -3.85% | 13.6 | 9.95
C(=C(Sc1ccccc1)Sc1ccccc1)C(Sc1ccccc1)c1ccccc1 (stereo unspecified) | 12.5% | 21.9% | -5.35% | 10.8% | 20.7 | -13.6
CCCCN(CCCC)CC(=O)NC(N)=O | 4.6% | 0.9% | -6.95% | -2.8% | 10.3 | -6.8
CCCN(CCC)S(=O)(=O)c1ccc(NC(=O)Oc2cc(C)ccc2C(C)C)cc1 | 32.5% | 1.75% | 24.2% | 21.5% | -5.25 | 14.8
Nc1ncnc2c1ncn2C1OC(CO)C(NC(=O)C(N)CCC(=O)O)C1O (stereo unspecified) | 1.75% | -4.2% | 21.6% | -9.4% | -0.9 | -5.3
O=[N+]([O-])c1ccc(N/N=C/c2ccccc2Cl)cc1 | 8% | 12.4% | 26.4% | -1.3% | 36.4 | 31.4
O=C(Nc1cccc(O)c1)OC1CCCCC1 | 25.8% | 6.05% | 25.2% | -18.1% | 34 | 24.4
O=C(COc1ccc(Cl)cc1Cl)Nc1c(Cl)cc(Cl)cc1Cl | 6.7% | 7.6% | -6.45% | 2% | -4.8 | 19.6
OC(CBr)(c1ccccc1)c1ccccc1 | 13.5% | 23.4% | 19.9% | 31.3% | 7 | 24.1

Compound | growth inhibition [1] | growth inhibition [2] | growth inhibition [3] | growth inhibition [4] | growth inhibition [5] [%] | growth inhibition [6] [%]
O=C(NCCCl)Nc1[nH]c(=O)ncc1Br | -13.2% | -12.7% | -10.8% | -44.4% | -6.85 | -12.3
CCc1cc(CN2CCN(CCO)CC2)c(O)c(CN2CCN(CCO)CC2)c1 | 1.5% | 6% | -13.2% | 3% | -0.9 | 9.35
O=[N+]([O-])c1ccc(-n2cccc2)cc1 | -0.55% | 20% | -0.55% | 44.4% | -0.75 | -7.2
CC(=O)c1ccc(N2C(=O)C3c4[nH]c5ccccc5c4C4CCC(C(C)(C)C)CC4C3C2=O)cc1 (stereo unspecified) | 42.8% | -2.7% | 0.5% | 63% | 16 | 18.4
O=c1[nH]c(=S)c2[nH]c(=O)n(-c3ccccc3)c2[nH]1 | -15.3% | -7.5% | -59.1% | -26.7% | -9.9 | -14.7
O=CNNC(=O)CN1C(=O)c2ccccc2C1=O | 3.3% | -0.45% | 3.4% | 17.8% | -3.35 | -6.65
CC(=O)CC(=O)Nc1cccc(C)c1 | -13.9% | -15.7% | 2.8% | 5.3% | 16.2 | -5.65
CC(=O)OCC/C=C\CCCOC(C)=O | 5.55% | -2.7% | -3% | -1.75% | 8.3 | 3.65
Brc1ccc(N=C2NN=CC2(c2ccccc2)c2ccccc2)cc1 | 25.6% | 1.75% | 6.75% | 4.85% | 19.6 | -1.15
COC1C(CO)OC(n2c3c(Cl)cccc3c3c4c(c5c6cccc(Cl)c6[nH]c5c32)C(=O)NC4=O)C(O)C1O (stereo unspecified) | 16.8% | 8.45% | -1.4% | 20.4% | 7.4 | -21.1
O=C(Nc1ccc(Cl)cc1Cl)C(=O)C(C(=O)c1ccc2ccccc2c1)C1OC(=O)c2ccccc21 (stereo unspecified) | 13.4% | 21.6% | 2.7% | 15.9% | -12.6 | -6.45
COC(=O)/C(C#N)=C(C)/C=C/c1ccc(OC)cc1 | 22.6% | 14% | 8% | -15.6% | 18.6 | 22.2
CC1CCC(NC2=NCCO2)C(C)C1 (stereo unspecified) | -20.4% | 0.4% | -3.85% | -29.4% | -14.1 | -3.35
CC(=O)[C@@]1(O)CC[C@H]2[C@@H]3C[C@H](C)C4=CC(=O)C=C[C@]4(C)[C@@]3(F)[C@@H](O)C[C@@]21C | -24.1% | 9.65% | -11.1% | -33% | -4.5 | -22.1
O=S(=O)([O-])[O-].O=c1[nH]cnc2[nH]ncc12.O=c1[nH]cnc2[nH]ncc12.[Cu+2] | -22.1% | -7.95% | -47.2% | -32% | -18.7 | -18.1
CCOc1ccc(OCC)c(N)c1 | -25.9% | 2.1% | -2.5% | -44% | 10.2 | -19.5
O=C(O)C1CSC2(CCCN(Cc3ccccc3)C2)N1 (stereo unspecified) | -17.7% | -29.4% | -5.85% | -3.7% | -17.1 | 5.2
COC1=CC(=O)C(CCC(C)=O)=CC1=O | -41.3% | -29.6% | -9.55% | -16.4% | 15.2 | -4.3
COc1ccc2[nH]cc(CC(N)=O)c2c1 | -25.8% | -28.8% | -39.4% | 12.7% | -41.4 | -19.5
CCN(CC)C1CS(=O)(=O)OC2=C1CSCC2 (stereo unspecified) | -2.4% | 19.1% | 11.3% | 3.75% | 4.35 | -31.5
